From PubChem BioAssay
Calls of active or inactive are those of the source.

Tests used:
[1] = optical density shifts of acrAB sulA E. coli – strain DRC41, OD650, 48 h, E. coli filamentation inducer project, primary screen (AID 1152); conditions: higher = more signal, called active from +8 up or from −8 down;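 also: E. coli MC1000 strain DRC41 lacking acrAB efflux pump and sulA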
[2] = probe aLefty1 binding on compound microarray – biochemical, small-molecule microarray, 635/667 nm fluorescence, primary screen (AID 1153); conditions: higher = more signal;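 also: score merges spot fluorescence with signal-to-noise ratio from the scanned slide images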
[3] = plasmodial surface anion channel blockers, osmotic lysis – cell-based, P. falciparum Indochina, OD700, 1 h, primary screen (AID 1154); conditions: P. falciparum Indochina infected RBC osmotic lysis, higher = more signal, called active from +8 up or from −8 down
[4] = plasmodial surface anion channel blockers, osmotic lysis – cell-based, P. falciparum Indochina, OD700, 2 h, primary screen (AID 1155);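 also: lysis reports solute entry through the parasite surface anion channel PSAC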; conditions: P. falciparum Indochina infected erythrocytes, higher = more signal, called active from +8 up or from −8 down
[5] = changes in parasitized red cell lysis, either direction – P. falciparum Indochina, OD700, 3 h, PSAC antagonist project, primary screen (AID 1156); conditions: P. falciparum-infected erythrocytes, osmotic lysis, higher = more signal, called active from +8 up or from −8 down
[6] = plasmodial surface anion channel blockers, osmotic lysis – cell-based, P. falciparum Indochina, OD700, 18 h, primary screen (AID 1157); conditions: P. falciparum Indochina infected erythrocytes, osmotic lysis OD700, 18 h; higher = more signal, called active from +8 up or from −8 down
[7] = S6 kinase pathway phospho-S6 level changes – cell-based, A549, cytoblot, luminescence, serum-stimulated, primary screen (AID 1158); conditions: 5 h, higher = more signal;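 also: serum-stimulated A549 lung adenocarcinoma cells; signal is phosphorylated S6 detected by cytoblot immunostaining with HRP secondary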
[8] = target: NADPH oxidase 2 (Homo sapiens) (UniProt P04839); experiment: compounds shifting NOX2 Amplex Red fluorescence – cell-based, HEK293-NOX2, PMA-stimulated, NOX inhibitor project, primary screen (AID 1159); conditions: 45 min, higher = more signal, called active from +8 up or from −8 down; also: test concentration not given here
Sequence of NADPH oxidase 2 (Homo sapiens) (P04839 whole entry, looked up): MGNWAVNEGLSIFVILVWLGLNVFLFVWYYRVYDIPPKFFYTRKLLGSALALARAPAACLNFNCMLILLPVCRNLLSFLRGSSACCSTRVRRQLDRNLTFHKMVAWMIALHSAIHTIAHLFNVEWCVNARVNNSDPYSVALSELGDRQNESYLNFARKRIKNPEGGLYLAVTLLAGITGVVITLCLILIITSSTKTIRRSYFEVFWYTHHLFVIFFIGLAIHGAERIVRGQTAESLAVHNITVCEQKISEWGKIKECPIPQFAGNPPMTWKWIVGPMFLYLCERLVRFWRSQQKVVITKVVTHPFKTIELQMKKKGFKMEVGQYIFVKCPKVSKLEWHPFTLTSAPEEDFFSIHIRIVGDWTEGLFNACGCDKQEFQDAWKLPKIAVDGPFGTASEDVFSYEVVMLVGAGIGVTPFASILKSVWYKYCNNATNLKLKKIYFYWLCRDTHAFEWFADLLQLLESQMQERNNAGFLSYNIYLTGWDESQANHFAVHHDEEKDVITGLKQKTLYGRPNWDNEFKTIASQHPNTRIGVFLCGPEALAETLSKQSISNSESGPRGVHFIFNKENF

[9] = target: NADPH oxidase 4 (Homo sapiens) (UniProt Q9NPH5); experiment: compounds shifting NOX4 Amplex Red fluorescence – cell-based, HEK293-NOX4, tetracycline-induced, NOX inhibitor project, primary screen (AID 1160); conditions: HEK293-NOX4, Amplex Red H2O2 fluorescence, 45 min; higher = more signal, called active from +8 up or from −8 down
Sequence of NADPH oxidase 4 (Homo sapiens) (Q9NPH5 whole entry, looked up): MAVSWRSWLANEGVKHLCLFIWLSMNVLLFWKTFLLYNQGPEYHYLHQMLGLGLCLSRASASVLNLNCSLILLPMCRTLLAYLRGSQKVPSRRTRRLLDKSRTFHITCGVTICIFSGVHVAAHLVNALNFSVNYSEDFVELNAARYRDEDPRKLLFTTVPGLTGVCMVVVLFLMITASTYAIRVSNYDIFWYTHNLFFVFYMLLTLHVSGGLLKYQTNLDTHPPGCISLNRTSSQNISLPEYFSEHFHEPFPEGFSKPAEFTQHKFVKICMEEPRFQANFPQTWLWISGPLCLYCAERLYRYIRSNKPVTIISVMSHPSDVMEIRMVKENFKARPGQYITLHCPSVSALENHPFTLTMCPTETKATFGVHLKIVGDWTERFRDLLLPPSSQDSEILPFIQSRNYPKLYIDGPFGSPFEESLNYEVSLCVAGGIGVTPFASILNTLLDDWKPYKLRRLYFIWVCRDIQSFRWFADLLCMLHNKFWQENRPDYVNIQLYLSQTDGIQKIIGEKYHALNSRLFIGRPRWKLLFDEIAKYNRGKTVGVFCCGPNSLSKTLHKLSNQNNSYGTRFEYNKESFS

[10] = target: NADPH oxidase 5 (Homo sapiens) (UniProt Q96PH1); experiment: compounds shifting NOX5 Amplex Red fluorescence – cell-based, HEK293-NOX5, NOX inhibitor project, primary screen (AID 1161); conditions: HEK293-NOX5, ionomycin, 45 min, higher = more signal
Sequence of NADPH oxidase 5 (Homo sapiens) (Q96PH1 whole entry, looked up): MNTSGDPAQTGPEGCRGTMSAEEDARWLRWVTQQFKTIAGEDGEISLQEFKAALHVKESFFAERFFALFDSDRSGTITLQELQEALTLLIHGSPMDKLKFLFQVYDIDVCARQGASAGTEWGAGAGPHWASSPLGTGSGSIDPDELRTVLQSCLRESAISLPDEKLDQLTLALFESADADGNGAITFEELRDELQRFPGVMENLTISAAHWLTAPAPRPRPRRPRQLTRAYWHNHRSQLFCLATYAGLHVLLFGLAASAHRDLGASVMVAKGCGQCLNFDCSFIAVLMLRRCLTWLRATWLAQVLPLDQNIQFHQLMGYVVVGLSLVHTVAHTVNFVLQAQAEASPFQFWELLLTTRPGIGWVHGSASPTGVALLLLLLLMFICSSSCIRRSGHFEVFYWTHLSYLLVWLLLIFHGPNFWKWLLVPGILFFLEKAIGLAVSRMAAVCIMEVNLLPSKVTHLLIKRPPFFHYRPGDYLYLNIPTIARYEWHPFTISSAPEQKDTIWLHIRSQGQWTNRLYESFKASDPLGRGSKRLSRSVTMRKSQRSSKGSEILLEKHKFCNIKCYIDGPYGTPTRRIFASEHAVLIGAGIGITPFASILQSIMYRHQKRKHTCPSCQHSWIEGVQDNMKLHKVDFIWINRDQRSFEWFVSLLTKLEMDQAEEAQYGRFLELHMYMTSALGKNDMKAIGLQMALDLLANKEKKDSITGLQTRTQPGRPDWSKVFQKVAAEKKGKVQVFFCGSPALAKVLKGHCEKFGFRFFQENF

[11] = compound effects on lung adenocarcinoma cell viability – A549, calcein-AM fluorescence, 48 h, basal, profiling panel (AID 1162); conditions: higher = more signal; also: test concentration not given here
[12] = compound effects on differentiated 3T3-L1 adipocyte viability – cell-based, 3T3-L1 adipocytes, calcein-AM fluorescence, 48 h, basal, profiling panel (AID 1163); conditions: 3T3-L1 adipocytes viability, higher = more signal; also: test concentration not given here
[13] = compound effects on hepatocellular carcinoma cell viability – HepG2, calcein-AM fluorescence, 48 h, basal, profiling panel (AID 1164); conditions: higher = more signal; also: test concentration not given here
[14] = compound effects on multiple myeloma cell viability – MM1S, calcein-AM fluorescence, 48 h, basal, profiling panel (AID 1165); conditions: higher = more signal; also: test concentration not given here
[15] = calcein-AM signal in unstimulated myeloma cells – cell-based, calcein-AM fluorescence, 48 h, PK04 Diversity Set, profiling panel (AID 1166); conditions: RPMI8226 myeloma viability, higher = more signal;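 also: cells grown under basal conditions without added stimulus; test concentration not given here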
[16] = JC-1 mitochondrial signal, unstimulated HepG2 cells – cell-based, JC-1 fluorescence, 24 h, 100 nL compound, profiling panel (AID 1167); conditions: HepG2 mitochondrial potential, higher = more signal; also: test concentration not given here
[17] = JC-1 mitochondrial signal, unstimulated adipocytes – cell-based, JC-1 fluorescence, 3T3-L1 adipocytes, 24 h, 100 nL compound, profiling panel (AID 1168); conditions: JC-1 mitochondrial fluorescence, higher = more signal, called active from +8 up or from −8 down; also: test concentration not given here
[18] = JC-1 mitochondrial signal, unstimulated myeloma cells – cell-based, JC-1 fluorescence, RPMI8226, 24 h, 100 nL compound, profiling panel (AID 1169); conditions: JC-1 mitochondrial potential fluorescence, higher = more signal; also: test concentration not given here
[19] = JC-1 mitochondrial signal, unstimulated MM1S myeloma – cell-based, JC-1 fluorescence, 24 h, 100 nL compound, profiling panel (AID 1170); conditions: MM1S mitochondrial potential, higher = more signal; also: test concentration not given here
[20] = resazurin metabolic signal in A549 cells – cell-based, resazurin fluorescence, 24 h, PK04 Diversity Set, profiling panel (AID 1171); conditions: A549 viability, higher = more signal, called active from +8 up or from −8 down; also: test concentration not given here

| SMILES | z-score [1] | composite z-score [2] | z-score [3] | z-score [4] | z-score [5] | z-score [6] | z-score [7] | z-score [8] | z-score [9] | z-score [10] | z-score [11] | z-score [12] | z-score [13] | z-score [14] | z-score [15] | z-score [16] | z-score [17] | z-score [18] | z-score [19] | z-score [20] |
| --- | --- | --- | --- | --- | --- | --- | --- | --- | --- | --- | --- | --- | --- | --- | --- | --- | --- | --- | --- | --- |
| CC(C)(C)N1CC=CC23O[C@@H]4C=CCOC(=O)[C@@H]4[C@H]2C(=O)N(CCCO)[C@@H]3C1=O (stereo not given in full) | 0.799 (inactive) | -0.429 | -0.103 (inactive) | -0.831 (inactive) | 0.858 (inactive) | -1.53 (inactive) | 0.364 | -0.693 (inactive) | -0.00336 (inactive) | -1.09 | 0.495 | 1.55 | -0.0446 | 0.656 | -0.664 | -0.57 | -0.272 (inactive) | -0.379 | 0.745 | -0.89 (inactive) |
| O=C1NC(=O)C2C1C=CC(C(O)c1cc(C(F)(F)F)cc(C(F)(F)F)c1)N2Nc1ccc(Cl)cc1Cl (stereo not given) | -2.29 (inactive) | 0.546 | 0.321 (inactive) | 0.168 (inactive) | -1.6 (inactive) | 0.998 (inactive) | -1.41 | 0.128 (inactive) | -5.87 (inactive) | -2.22 | -3.02 | 0.0578 | -2.76 | -3.69 | -3.56 | -2.94 | -1.19 (inactive) | -0.387 | 0.4 | -1.24 (inactive) |
| O=C1NC(=O)C2C1C=CC(C(O)c1ccc(Br)cc1)N2Nc1ccccn1 (stereo not given) | -0.325 (inactive) | 0.5 | -0.0691 (inactive) | -1.06 (inactive) | 0.215 (inactive) | -1.94 (inactive) | 0.599 | -1.54 (inactive) | -2.6 (inactive) | -1.93 | 0.636 | 0.805 | 0.909 | -0.0483 | -0.767 | -0.169 | 0.195 (inactive) | 0.698 | -0.273 | -1.58 (inactive) |
| COc1ccc([Si](C)(C)[C@H]2[C@H](CC(=O)N3Cc4ccccc4C[C@H]3CO)O[C@@]3(C(=O)N(Cc4cccc(N5CCCCC5=O)c4)c4ccccc43)[C@@H]2C)cc1 | -0.431 (inactive) | 0.0391 | 3.41 (inactive) | 0.966 (inactive) | 0.357 (inactive) | 0.549 (inactive) | 1.83 | -0.508 (inactive) | 0.916 (inactive) | -0.169 | -0.463 | 0.785 | -0.229 | -1.87 | -3.08 | -0.189 | -0.198 (inactive) | -1.07 | -1.46 | -0.646 (inactive) |
| CC(C)(C)OC(=O)CC[C@]1(C(=O)O)N=C(c2ccc(OCCCO)cc2)O[C@H]1c1ccccc1 | 1.11 (inactive) | -0.362 | 11.9 (active) | 1.08 (inactive) | -0.0867 (inactive) | -0.284 (inactive) | 0.733 | 0.643 (inactive) | 0.228 (inactive) | 1.68 | -0.078 | 0.155 | -0.0903 | 0.55 | -0.135 | 0.367 | 0.721 (inactive) | -0.0713 | -0.513 | 0.16 (inactive) |
| CC(C)C(=C=CC[C@@H](O)c1ccccc1OCCO)C[C@@H](O)COCc1ccccc1 | 1.6 (inactive) | -0.103 | 6.77 (inactive) | 2.19 (inactive) | -1.43 (inactive) | -0.119 (inactive) | 0.86 | 0.0182 (inactive) | 0.489 (inactive) | -1.52 | 1.03 | 0.435 | 0.146 | -0.338 | -0.399 | 0.324 | 0.791 (inactive) | 0.0761 | 0.339 | 0.15 (inactive) |
| CC(C)(C)OC(=O)CC[C@@]1(C(=O)O)N=C(c2ccc(OCCCO)cc2)O[C@@H]1c1ccccc1CN=[N+]=[N-] | 0.648 (inactive) | 0.479 | 24.5 (active) | 10 (active) | -0.0836 (inactive) | 1.53 (inactive) | 0.0274 | 0.716 (inactive) | 0.691 (inactive) | 1.53 | 0.824 | -0.0107 | 0.0885 | 0.131 | 0.813 | -0.0553 | -0.913 (inactive) | -0.411 | -0.579 | 10.4 (active) |
| COCCCNC(=O)[C@]1(CCC(=O)OC(C)(C)C)N=C(c2ccc(OCCCO)cc2)O[C@@H]1c1ccccc1 | 0.134 (inactive) | -0.166 | 14.7 (active) | 1.61 (inactive) | 0.58 (inactive) | 0.57 (inactive) | -0.507 | -0.00397 (inactive) | 0.689 (inactive) | -0.139 | 0.369 | -0.342 | -0.797 | 0.326 | -0.0674 | -0.145 | 0.0968 (inactive) | 0.86 | -0.705 | 0.119 (inactive) |
